PubChem BioAssay (Tox21)
Inconclusive results are not listed. Activity calls are given as the source filed them. Unless noted, calls follow the shape of the dose curve; as a rule, active = well fitted cell-killing curve with a large enough effect in the repeat runs (not every such curve was filed as active); inconclusive = weak or mixed curves, or effect the other way; inactive = no such curve, though single readings can be large or run the other way.

molecular target: Bile acid receptor (Homo sapiens) (UniProt Q96RI1); assay: qHTS assay to identify small molecule agonists of the farnesoid-X-receptor (FXR) signaling pathway (AID 743220; active = well fitted activation curve with a large enough effect in the signal ratio in the repeat runs, not every such curve was filed as active; the % refers to the signal ratio); conditions: HEK293T FXR-UAS-bla, beta-lactamase FRET ratio, 16 h; series mostly up to 62.6 µM; activation: at the top concentration
How it was run: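 Beta-lactamase reporter under UAS control in GeneBLAzer FXR HEK 293T cells (5000/well) measured with LiveBLAzer FRET substrate after 2 h at room temperature. Compound exposure lasted 16 h at 37C.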
% is scaled to controls: 0 for no effect and ±100 for the full control effect.

Chain of Bile acid receptor (Homo sapiens) (Q96RI1 whole entry, looked up): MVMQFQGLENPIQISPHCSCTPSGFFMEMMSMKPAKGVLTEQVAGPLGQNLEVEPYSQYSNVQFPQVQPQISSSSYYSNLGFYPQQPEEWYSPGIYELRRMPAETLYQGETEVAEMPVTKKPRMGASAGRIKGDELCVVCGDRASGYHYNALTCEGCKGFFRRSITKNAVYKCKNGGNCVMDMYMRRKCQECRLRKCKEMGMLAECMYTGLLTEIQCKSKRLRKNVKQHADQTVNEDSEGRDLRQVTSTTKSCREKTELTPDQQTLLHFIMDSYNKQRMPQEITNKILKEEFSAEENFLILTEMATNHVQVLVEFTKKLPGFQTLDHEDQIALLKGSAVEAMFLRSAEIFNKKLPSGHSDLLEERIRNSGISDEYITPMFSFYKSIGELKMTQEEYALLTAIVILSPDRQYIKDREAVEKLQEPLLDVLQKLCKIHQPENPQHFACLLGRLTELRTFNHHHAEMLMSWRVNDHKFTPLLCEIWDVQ

Row | SMILES | activation
1 | CN(CC1(C)CCCO1)S(=O)(=O)c1ccc(Cl)c(S(N)(=O)=O)c1 (centres undefined) | -0.962% (inactive)
2 | CN1C(=O)CC(c2ccccc2)C1=O (centres undefined) | -3.31% (inactive)
3 | CCOc1ccc(NC(N)=O)cc1 | -0.199% (inactive)
4 | CCCCc1ccc2nc(NC(=O)OC)[nH]c2c1 | 0.764% (inactive)
5 | CN(CCCN1c2ccccc2CCc2ccccc21)CC(=O)c1ccc(Cl)cc1 | -0.516% (inactive)
6 | CCNCCO | 5.36% (inactive)
7 | N#Cc1ccc(C(c2ccc(C#N)cc2)n2cncn2)cc1 | 0.225% (inactive)
8 | O=C1CCC(C2CCCCC2)CC1 | -2.34% (inactive)
9 | NC(=O)NS(=O)(=O)c1ccc(Cl)cc1 | 0.711% (inactive)
10 | CCCCCCCCOC(=O)CCCCCCCCC(=O)OCCCCCCCC | -0.476% (inactive)
11 | OCCN(CCO)c1ccccc1 | 0.286% (inactive)
12 | CC1=C(O)C(=O)OC1C (centres undefined) | -0.42% (inactive)
13 | CCCc1c2oc(C(=O)O)cc(=O)c2cc2c(=O)cc(C(=O)O)n(CC)c12 | 0.0848% (inactive)
14 | CC(=O)N[C@@H](CC(C)C)C(=O)O | -1.08% (inactive)
15 | CCCS(=O)c1ccc2nc(NC(=O)OC)[nH]c2c1 (centres undefined) | -4.05% (inactive)
16 | C1CCOC1 | -1.53% [at 81.1 µM] (inactive)

test system: not listed separately; assay: qHTS assay to identify small molecule antagonists of the farnesoid-X-receptor (FXR) signaling pathway - cell viability counter screen (AID 743221); conditions: FXR-bla HEK293T viability, CellTiter-Glo luminescence, 16 h; series mostly up to 62.6 µM; activity change, negative = cytotoxicity: at the top concentration; also: nearly all actives have a fitted effect of over 50% in size
How it was run: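 GeneBLAzer FXR-UAS-bla HEK 293T cells, compound plus chenodeoxycholic acid (50 uM final), 16 h at 37 C. CellTiter-Glo added to the same wells after the beta-lactamase read; luminescence read after 30 min at room temperature as viability.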

Row | SMILES | activity change, negative = cytotoxicity
17 | CN(CC1(C)CCCO1)S(=O)(=O)c1ccc(Cl)c(S(N)(=O)=O)c1 (centres undefined) | 8.52% (inactive)
18 | OCc1ccccc1O | 1.5% (inactive)
19 | CN1C(=O)CC(c2ccccc2)C1=O (centres undefined) | -0.199% (inactive)
20 | Cc1c(C(=O)NCCO)[n+](=O)c2ccccc2n1[O-] | 1.21% (inactive)
21 | O=S(=O)(O)C(F)(F)F | 7.9% (inactive)
22 | CCCCC1CCC(=O)O1 (centres undefined) | 3.15% (inactive)
23 | CCOc1ccc(NC(N)=O)cc1 | -9.3% (inactive)
24 | CCCCCCCCCC#N | 0.122% (inactive)
25 | CCCCC(=O)O[C@]1(C(=O)CO)[C@H](C)C[C@H]2[C@@H]3CCC4=CC(=O)C=C[C@]4(C)[C@@]3(F)[C@@H](O)C[C@@]21C | -1.43% (inactive)
26 | CCCCc1ccc2nc(NC(=O)OC)[nH]c2c1 | -19.4% (inactive)
27 | O=C(O)c1ccccc1Nc1cc(Cl)ccc1C(=O)O | 2.38% [at 29.1 µM] (inactive)
28 | CCCCCOc1ccc(C2SC(=O)NC2=O)cc1OCC (centres undefined) | -28.2% (inactive)
29 | CC(C)CC(=O)OCc1ccccc1 | -11.4% (inactive)
30 | CC/C=C\CCOC(=O)C(C)C | 0.498% (inactive)
31 | CN(CCCN1c2ccccc2CCc2ccccc21)CC(=O)c1ccc(Cl)cc1 | -5.21% (inactive)
32 | CCNCCO | 5.15% (inactive)
33 | CCCCNc1ccc(C(=O)OCCN(CC)CC)cc1 | -7.99% (inactive)

Row | SMILES | activity change, negative = cytotoxicity
34 | CCOC(=O)NCCC[Si](OCC)(OCC)OCC | 14.9% (inactive)
35 | Cc1ccc([N+](=O)[O-])c(N)c1 | -0.129% (inactive)
36 | N#Cc1ccc(C(c2ccc(C#N)cc2)n2cncn2)cc1 | -0.233% (inactive)
37 | O=C1CCC(C2CCCCC2)CC1 | -9.98% (inactive)
38 | CCCCCCCCOC(=O)CCCCCCCCC(=O)OCCCCCCCC | 0.98% (inactive)
39 | OCCN(CCO)c1ccccc1 | 2.06% (inactive)
40 | OCC(CBr)(CBr)CBr | -6.94% (inactive)
41 | CC1=C(O)C(=O)OC1C (centres undefined) | 3.51% (inactive)
42 | COC(C)CCO (centres undefined) | 7.24% (inactive)
43 | CCCc1c2oc(C(=O)O)cc(=O)c2cc2c(=O)cc(C(=O)O)n(CC)c12 | -0.621% (inactive)
44 | CN1CCN(c2c(F)cc3c(=O)c(C(=O)O)cn(CCF)c3c2F)CC1 | -0.894% (inactive)
45 | CC(C)Nc1nc(N)nc(Cl)n1 | 6.53% (inactive)
46 | CC(=O)N[C@@H](CC(C)C)C(=O)O | 10.2% (inactive)
47 | CCCS(=O)c1ccc2nc(NC(=O)OC)[nH]c2c1 (centres undefined) | -5.82% (inactive)
48 | O=C1N(c2ccccc2)c2ccccc2C1(Cc1ccncc1)Cc1ccncc1 | 1.77% (inactive)
49 | C1CCOC1 | 3.71% [at 81.1 µM] (inactive)
